# High-throughput results as filed in PubChem BioAssay.
# In the library only some 2.6% were active in any assay of this set; here they are far more common.
# GPR32 ag: qHTS for Agonists of Human Resolvin D1 Receptor DRV1 | CHO-K1 GPR32 beta-arrestin PathHunter luminescence, 90 min; zero percent set by DMSO-only wells | 48,000 compounds, 2.5% hits | activation, % at 76.9 µM;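 active means activation of at least 60% and not above a set upper limit, about 1 call in 100 departs from these limits; inconclusive means activation of 40% to 60%, or above that upper limit; inactive means activation under 40%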
#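 Readings come from a cell-based beta-arrestin complementation format: CHO-K1 GPR32 stable cells (2,500/well) treated 90 min with compounds, then beta-Gal substrate added for 1 h before chemiluminescence imaging.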
# GALK inhibitor: qHTS Assay for Inhibitors of Human Galactokinase (GALK): NCGC Sytravon Library Screen; P51570; recombinant GALK, Kinase-Glo ATP luminescence, 1 h; Potency, µM (titrated, usually from 57.5 µM), hits mostly inhibitors; 44,000 tested, under 10 active; AID 1347072, 2019
#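 Compounds were pinned into ATP buffer, then GALK-galactose mix was added (final 5 nM enzyme, 35 uM ATP, 100 uM galactose, pH 8.0). After 1 h at room temperature, Kinase-Glo Plus was added and luminescence read.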
# GALC G270D act: A Novel Cell-Based Assay to Identify Small Molecules for B -Galactocerebrosidase; 145M-Twi-hGALC-G270D cells (Twitcher mouse brain line with human GALC G270D), HMU-beta-Gal fluorescence, 48 h; Potency, µM (top dose mostly 57.5 µM), hits mostly activators; AID 1159614, 2016; 45,000 compounds, 0.1% hits; further: nearly all actives have a fitted effect of over 65% in size
#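 Live 145M-Twi cells (Twitcher mouse brain-derived, GALC-null) stably expressing human GALC-G270D, with a wild-type GALC line, were compound-treated. Residual GALC activity was then read as fluorescence from 0.1 mM final HMU-β-gal at pH 5.2; higher signal means activation.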
# PTAP-TSG101 blk: qHTS Validation Assay for Inhibitors of HIV-1 Budding by Blocking the Interaction of PTAP/TSG101: Sytravon Library Screen; Tumor susceptibility gene 101 protein (Homo sapiens), Q99816; Potency, µM (top dose mostly 115 µM), most hits filed as inhibitors; Fluorescence polarization, FITC-PTAP peptide/Tsg101, 20 min; 44,000 tested, under 10 active
#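 Fluorescence polarization: Tsg101 binding domain (10 uM final) in 10 mM HEPES pH 7.5, 0.15 M NaCl, 0.01% Tween 20, 3 mM EDTA, 0.1 mM TCEP; compounds pinned; FITC-PTAP peptide 50 nM final; 20 min, r.t.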
# FH mod: Identification of activators of human fumarate hydratase by quantitative high-throughput screening. 54,000 compounds, 0.22% hits. FH coupled MDH/diaphorase resazurin fluorescence, 15 min. Potency, µM (titrated, usually from 79.9 µM), most hits filed as inhibitors; further: the screen sought activators but most active calls are inhibition curves; nearly all actives have a fitted effect of over 45% in size
# B2AR arrestin ag: qHTS assay of beta-arrestin-biased ligands of beta2-adrenergic receptor: NCGC Sytravon Library Screen; Beta-2 adrenergic receptor (Homo sapiens), P07550; HTLA Tango cells, beta-arrestin recruitment, luciferase luminescence, 18 h; Potency, µM (doses to about 46.1 µM), most hits filed as activators; 44,000 tested, under 10 active; AID 1347077, 2019
# Target sequence (P07550 whole entry, looked up): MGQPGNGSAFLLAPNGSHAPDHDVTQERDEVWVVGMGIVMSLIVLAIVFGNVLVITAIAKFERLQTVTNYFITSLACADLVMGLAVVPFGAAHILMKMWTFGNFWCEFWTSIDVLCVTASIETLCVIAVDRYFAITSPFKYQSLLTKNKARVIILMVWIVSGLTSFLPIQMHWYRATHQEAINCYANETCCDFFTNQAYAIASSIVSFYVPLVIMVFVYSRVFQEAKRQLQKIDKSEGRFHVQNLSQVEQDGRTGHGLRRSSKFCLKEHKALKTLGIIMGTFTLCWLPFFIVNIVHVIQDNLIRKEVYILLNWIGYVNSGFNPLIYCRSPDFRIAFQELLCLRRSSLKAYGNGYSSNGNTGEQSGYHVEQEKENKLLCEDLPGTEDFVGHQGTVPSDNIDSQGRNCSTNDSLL
#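 Tango cell line, 1% FBS DMEM; cpd titration up to 46 microM; 18 hr, 37 degrees C, 5% CO2. Luciferin/ATP substrate mix added, 15 min RT, luminescence. %Activity, CRC fitting, curve-class categorization.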
# A number is an active result; - = inactive; ? = inconclusive; . = not tested or not shown; ! = not active in a repeat; [ ] = remark or other dose. Unless noted, the call rests on the fitted dose curve; in most records, active means well fitted curve in the direction sought with a large enough effect; inconclusive means small, poorly fitted or top-dose-only effect, or another doubt; inactive means no such curve, though single readings can be large; an effect the other way counts as inactive or inconclusive.
SMILES,GPR32 ag,GALK inhibitor,GALC G270D act,PTAP-TSG101 blk,FH mod,B2AR arrestin ag
CCN(CC)CCNC(=O)COc1ccc(Cl)cc1,-,.,-,.,-,.
Cc1ccc(C(=O)Nc2ccc(S(=O)(=O)O)c3cc(S(=O)(=O)O)cc(S(=O)(=O)O)c23)cc1NC(=O)c1cccc(NC(=O)Nc2cccc(C(=O)Nc3cc(C(=O)Nc4ccc(S(=O)(=O)O)c5cc(S(=O)(=O)O)cc(S(=O)(=O)O)c45)ccc3C)c2)c1,-,.,-,.,14µM,.
O=C(Nc1cccc(Br)c1)Nc1nc2c(s1)CCCCCC2,113,-,-,-,-,-
COc1ccc(/C=C/C(=O)Nc2ccc(C)cc2)cc1,-,-,-,-,-,-
COc1ccc(Nc2ncnc3sc4c(c23)CCCC4)cc1,94.2,-,-,-,-,-
C=C1C(=O)OC2CC(C)=C(C(C)CCCO)C(O)C12 (centres undefined),.,.,.,.,-,.
CCOc1ccc(CNC(=O)Cn2ccc3cc(S(=O)(=O)N4CCCCC4)ccc32)cc1,77.4,-,-,-,?,-
CC(C)c1ccc(NC(=O)CCNS(=O)(=O)c2cccc3nsnc23)cc1,75,-,-,-,-,-
CC(NC(=O)CSc1nc(-c2cccc(Cl)c2)nc2cc(=O)[nH]n12)c1nc2ccccc2n1C (centres undefined),68.7,-,.,-,.,-
COc1ccc(OC)c(NC(=O)C2CCN(S(=O)(=O)c3ccc4c(c3)CCCC(=O)N4)CC2)c1,72,-,-,-,-,-
COc1ccccc1C(=O)Nc1nnc(SCc2cc(=O)n3ccc(C)cc3n2)s1,-,-,-,-,1.1µM,-
Cc1cccc(C(=O)Nc2nnc(S(=O)(=O)N3CCC(C)CC3)s2)c1,69,-,-,-,-,-
COc1ccc(CN2CCN(C(c3ccc(F)cc3)c3ccc(F)cc3)CC2)c(OC)c1OC,78,.,-,.,-,.
Cc1cc(C)cc(NC(=O)C2CC(=O)N(c3ccccc3)C2)c1 (centres undefined),118,-,-,-,-,-
COc1ccc(/C=C/C(=O)Nc2ccc(Cl)c(Cl)c2)cc1,68,-,-,-,-,-
CCCCCN=C(N)N/N=C/c1c[nH]c2ccc(OC)cc12,73.5,.,-,.,-,.
CCN(CC)CCOc1ccc(C(O)(Cc2ccc(Cl)cc2)c2ccc(C)cc2)cc1 (centres undefined),63,.,-,.,-,.
COc1ccc(C2C=C(c3ccccc3)Nc3nc(NS(=O)(=O)c4ccc(C)cc4)nn32)cc1 (centres undefined),?,-,-,-,-,-
CCOC(=O)c1[nH]c(C)c(C(=O)NCc2cccc(OC)c2)c1C,61.0,-,-,-,-,-
CCOC(=O)c1cnc2c(ccc3ccccc32)c1Nc1ccccc1OCC,-,-,-,-,-,-
O=C(CCCCn1c(=O)[nH]c2ccsc2c1=O)N1CCN(c2cccc(Cl)c2)CC1,71.9,-,-,-,-,-
CCc1ccc(OCC(=O)Nc2ccc(Cl)c(-c3nc4ncccc4o3)c2)cc1,118,-,-,-,-,-
Clc1ccc(-c2cn3cc(Cc4ccccc4)sc3n2)cc1,-,-,-,-,-,-
O=S(=O)(Nc1ccc(O)c(Sc2nc3ccccc3s2)c1)c1cc(Cl)ccc1Cl,-,-,-,-,16µM,-
Cc1cc(C)c(Cn2c(CCNC(=O)c3ccco3)nc3ccccc32)c(C)c1,68.2,-,.,-,.,-
SMILES,GPR32 ag,GALK inhibitor,GALC G270D act,PTAP-TSG101 blk,FH mod,B2AR arrestin ag
Cc1cc(CS(=O)(=O)c2ccccc2)cc(OCc2ccc(CN3CCC[C@@H]3CO)cc2)c1,.,.,.,.,-,.
Oc1ccc(-c2cnc3ccc(NCc4ccco4)nn23)cc1,.,.,.,.,-,.
COc1c(C)cc(NC(=O)c2nn(Cc3ccc(F)cc3)c3c2CN(C(=O)c2ccc[nH]2)C[C@]3(C)C(N)=O)cc1C,.,.,.,.,-,.
CC(=O)Nc1ccc(Nc2ncnc3sc4c(c23)CCCC4)cc1,97.4,-,-,-,-,-
CCCC1=CC2=C(CO1)C(=O)C(C)(O)C(OC(=O)c1c(C)cc(OC)cc1O)C2 (centres undefined),.,.,.,.,-,.
O=C(CN1CCN(Cc2ccc(F)cc2Cl)C1=O)NCCc1ccc(Cl)cc1,-,-,-,-,-,-
Cc1ccccc1-n1nc(-c2c(-c3ccc(F)cc3)nn3c2NC[C@@H](CO)C3)ccc1=O,.,.,.,.,-,.
CC(C)(C)c1cc(C(C)(C)C)c2oc(=O)c(-c3nc4ccc(C(=O)O)cc4[nH]3)cc2c1,-,-,-,-,28µM,-
CC1OC(OC2C(C)OC(OC3C(OC(=O)C45CCC(C)(C)CC4C4=CCC6C7(C)CCC(OC8OC(C(=O)O)C(O)C(O)C8OC8OC(CO)C(O)C(OC9OC(C)C(O)C(O)C9O)C8O)C(C)(CO)C7CCC6(C)C4(C)CC5)OC(CO)C(O)C3O)C(O)C2O)C(O)C(O)C1O (centres undefined),.,.,.,.,-[13.5 µM],.
O=[N+]([O-])c1ccc(CSc2ncnc3c2ncn3[C@@H]2O[C@H](CO)C(O)[C@H]2O)cc1 (some centres undefined),.,.,.,.,-,.
COc1ccc(NC(=O)c2noc3c2CCCC3)cc1Cl,85.5,-,-,-,-,-
CCN1CCN(Cc2ccc(-c3cc4c(NC(C)c5ccccc5)ncnc4[nH]3)cc2)CC1 (centres undefined),.,.,.,.,-,.
O=C(CSc1cn(CCNC(=O)c2ccccc2F)c2ccccc12)Nc1ccc2c(c1)OCCO2,?,-,-,-,-,-
CCCCC(CC)CNC(=O)CCCCCn1c(=O)[nH]c2ccsc2c1=O (centres undefined),79.9,-,-,-,-,-
O=C(Nc1nnc(S(=O)(=O)N2CCCC2)s1)c1ccc(F)cc1,64,-,-,-,-,-
O=C(O)CCc1cc2ccoc2cc1O[C@@H]1O[C@H](CO[C@@H]2OC[C@](O)(CO)[C@H]2O)[C@@H](O)[C@H](O)[C@H]1O,.,.,.,.,-,.
CN(CCc1ccc(Nc2ncc(-c3cccnc3)s2)cc1)Cc1ccccc1,.,.,.,.,-,.
O=C(c1ccc(F)cc1)C1CCN(CCn2c(=O)[nH]c3ccccc3c2=O)CC1,82.3!,.,-,.,-,.
CC(CNc1nc2ccccc2c2nc(-c3ccccc3)nn12)c1ccccc1 (centres undefined),-,-,25.1µM,-,-,-
CC1CCN(S(=O)(=O)c2nnc(NC(=O)c3cccc(F)c3)s2)CC1,-,-,-,-,-,-
CCCC1=CC2=C(CO1)C(=O)C(C)(OC(=O)c1c(C)cc(OC)cc1O)C(O)C2 (centres undefined),.,.,.,.,-,.
